# From PubChem
# Sampled rows, rich in hits. Any-hit rate of the full collection: about 2.4%.
# ANO1 activ: activators or potentiators of mouse TMEM16A chloride channel. 0.3% of 340,000 active. AID 623877. B-score at 10 µM. Q8BHY3. HEK293 TMEM16A/YFP-H148Q/I152L, iodide quench fluorescence; active compounds read low;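 active = fluorescence-ratio B-score plate-corrected deviation score at least 3 library SD below zero, with starting fluorescence score within 5 deviations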;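 also: channel opened by trigger with iodide after compound preincubation; score built on the fluorescence ratio of max minus min over baseline; more negative score means more quench and so TMEM16A activation or potentiation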
# TMEM16A inh: blocks the mouse calcium-activated chloride channel TMEM16A; Q8BHY3; HEK293 TMEM16A/YFP iodide influx fluorescence, ionomycin; normalized B-score (activity score, 25-100; higher = stronger inhibition) at 10 µM; 1.2% of 310,000 active;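 active = ratio plate-corrected score three or more library SD toward inhibition, starting fluorescence score within five deviations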;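 also: score derived from kinetic fluorescence span divided by baseline fluorescence per well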
# CHT allo act: human CHT allosteric activation; Q9GZV3; CHT-expressing cells, membrane potential dye, choline EC20; active compounds read high; LV-AA mutant CHT in HEK293 cells; B-score at 10 µM; 0.49% of 310,000 active;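 active = initial fluorescence not abnormally high and integrated response B-score, plate-corrected, over 3 SD above library mean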
# Target sequence (Q9GZV3 whole entry, looked up): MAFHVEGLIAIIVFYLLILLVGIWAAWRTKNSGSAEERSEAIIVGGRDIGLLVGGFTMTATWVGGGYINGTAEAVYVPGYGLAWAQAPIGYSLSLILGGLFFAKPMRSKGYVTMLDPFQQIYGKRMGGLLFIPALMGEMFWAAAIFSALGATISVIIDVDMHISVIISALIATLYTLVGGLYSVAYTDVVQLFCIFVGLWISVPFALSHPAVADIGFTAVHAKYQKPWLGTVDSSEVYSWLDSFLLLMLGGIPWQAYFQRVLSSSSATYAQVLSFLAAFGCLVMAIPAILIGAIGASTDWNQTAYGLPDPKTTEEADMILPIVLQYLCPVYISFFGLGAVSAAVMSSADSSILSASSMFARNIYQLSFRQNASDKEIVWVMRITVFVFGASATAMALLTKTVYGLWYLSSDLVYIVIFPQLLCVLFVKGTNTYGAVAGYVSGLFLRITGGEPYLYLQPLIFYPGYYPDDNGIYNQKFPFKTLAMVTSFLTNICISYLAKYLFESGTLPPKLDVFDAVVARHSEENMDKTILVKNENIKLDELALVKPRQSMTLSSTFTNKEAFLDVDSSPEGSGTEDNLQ
# CHT block: inhibitors of human choline transporter CHT; B-score at 10 µM; 0.86% of 310,000 active; CHT-expressing cells, membrane potential dye, choline response; active compounds read low;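 active = B-score over 3 SD under the library average, and starting fluorescence ratio not unusually high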;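 also: choline stimulus applied at its EC90 after an EC20 pre-addition; B-score computed on integrated fluorescence ratio after choline addition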
# TMEM16A reconf: reconfirmed blocker of mouse TMEM16A calcium-activated chloride channel | shares compounds with TMEM16A inh | HEK293 TMEM16A/YFP-H148Q, iodide quench fluorescence; ionomycin added to raise cell calcium | inhibition, % at 10 µM | 39% of 2,300 active | AID 652189;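 active = mean duplicate percent inhibition, scaled so buffer wells are 0 and the reference blocker 100, over three buffer SD above buffer mean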
# TMEM16A Ca cntr: alters calcium mobilization in TMEM16A HEK293 cells, counter-screen; shares compounds with TMEM16A inh; TMEM16A/YFP HEK293, Fluo4 calcium mobilization; calcium response (% of ionomycin), % at 10 µM; 2% of 2,300 active; AID 652231;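 active = duplicate-averaged calcium signal over 20% of the ionomycin maximum, relative to buffer baseline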;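 also: each well's signal is peak minus trough fluorescence divided by its pre-addition baseline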
# Parental YFP cnt: counter-screen for TMEM16A inhibitors: effect in parental YFP-HEK293 cells; iodide YFP quench, ionomycin; shares compounds with TMEM16A inh; 2,300 tested, under 10 active; YFP ratio F(max-min)/F0 at 10 µM;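 active = yellow fluorescent protein signal ratio exceeding the buffer control mean by over 5 SD of those controls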;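 also: ratio is mean of duplicate wells from kinetic YFP trace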
# ClC-1 rat inh: blocks the rat ClC-1 voltage-dependent chloride channel | shares compounds with TMEM16A inh | CHO ClC-1-YFP, iodide influx fluorescence quench; iodide control reads 0, buffer control 100 | AID 652236 | ratio percent, % at 10 µM | 2,300 tested, under 10 active;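 active = duplicate-mean ratio percent above the mean of iodide-only control wells, which defines zero, plus 5 of their SD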;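 also: higher percent means stronger block of ClC-1 iodide influx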
# Numbers stand for hits; n = inactive; x = no result shown.
SMILES,ANO1 activ,TMEM16A inh,CHT allo act,CHT block,TMEM16A reconf,TMEM16A Ca cntr,Parental YFP cnt,ClC-1 rat inh
CC(=O)/C(C#N)=C1\NC(=O)C(Cc2cc(Cl)ccc2Cl)S1 (stereo unspecified),n,100,n,n,45.5%,n,n,n
O=C(CSc1ncc(-c2ccccc2)n1-c1ccccc1)NCc1ccco1,n,25,n,n,n,n,n,n
O=C(CCN1C(=O)COc2ccccc21)N1CCCCC1,n,n,n,n,n,n,n,n
COc1cccc(C(=O)NC2CCN(CC(=O)Nc3ccccc3Cl)CC2)c1,n,n,n,n,x,x,x,x
Cc1c(CCOC(=O)c2ccccc2)sc[n+]1Cc1ccccc1,n,n,n,n,x,x,x,x
CCC1=NN(C(=O)c2ccccc2O)C(O)(c2ccccc2)C1 (stereo unspecified),n,25,n,n,n,n,n,n
Cc1ccc(C)c(S(=O)(=O)Nc2ccc(C(=O)N3CC(C)OC(C)C3)cc2)c1 (stereo unspecified),n,x,x,x,x,x,x,x
O=P(OCC1CC1)(c1ccccc1)c1ccccc1,n,n,n,n,x,x,x,x
CC1=C(SCc2ccccc2)C(=O)c2ccccc2C1=O,n,x,x,x,x,x,x,x
CCCCCCCCC(=O)Nc1cc(C)ccc1OC,n,100,n,n,n,n,n,n
CCCN(Cc1nnc(-c2ccccc2Cl)o1)C(=O)c1cccc(S(=O)(=O)N2CCOCC2)c1,n,n,n,n,x,x,x,x
O=C1c2cc([N+](=O)[O-])ccc2-c2cc(Br)c(N=C(NO)C(F)(F)F)cc21,n,x,x,x,x,x,x,x
C=CCN1C(=O)C(Cc2ccc(SC(F)F)cc2)SC1=Nc1ccc(C(=O)O)cc1 (stereo unspecified),n,n,n,n,x,x,x,x
Cn1nc(C(C)(C)C)cc1C(=O)Sc1cccc(Br)c1,n,n,n,n,x,x,x,x
Cc1ccc(-c2nc3cccnc3o2)cc1NC(=O)COc1ccc(C(C)(C)C)cc1,n,25,n,n,n,21.0%,n,n
Cc1ccc(C2=NS(=O)(=O)N(C)C(C(=O)Nc3ccc4c(c3)OCO4)=C2)cc1,n,25,n,n,n,n,n,n
CC(=O)c1ccccc1NC(=O)COC(=O)C1=NN(c2ccccc2)C(=O)CC1,n,x,x,x,x,x,x,x
Cc1nc([N+](=O)[O-])cn1Cc1cccc([N+](=O)[O-])c1,n,n,n,n,x,x,x,x
CC(C)CCNC(=S)Nc1ccccn1,n,n,n,n,x,x,x,x
CC(C)(C)C(=O)NC(NC(=S)Nc1sc2c(c1C#N)CCCC2)C(Cl)(Cl)Cl (stereo unspecified),n,100,n,n,34%,n,n,n
CCc1cc(-c2[nH]ncc2-c2ccc3c(c2)OCO3)c(O)cc1O,n,100,n,n,52%,n,n,n
COc1ccc(-n2c(=O)cc(N3CCN(c4ccccc4F)CC3)[nH]c2=O)cc1,n,25,n,n,n,n,n,n
Cc1cccc(C(=O)Nc2ccc(C(=O)N/N=C/c3ccc(C)o3)cc2)c1,n,n,n,n,x,x,x,x
CC(=O)Nc1ccc(S(=O)(=O)N2CCN(C(=O)c3ncoc3-c3cccc(F)c3)CC2)cc1,n,100,n,n,n,n,n,n
Cc1sc2ncn(CC(=O)OCC(=O)NC(C)(C)C)c(=O)c2c1C,x,n,n,n,n,n,n,n
SMILES,ANO1 activ,TMEM16A inh,CHT allo act,CHT block,TMEM16A reconf,TMEM16A Ca cntr,Parental YFP cnt,ClC-1 rat inh
O=C(CCc1ccccc1)Nc1nc2c(F)cc(F)cc2s1,n,n,n,n,x,x,x,x
CN1/C(=C/c2cc[n+](C)c3ccccc23)C=Cc2ccccc21,n,x,x,x,x,x,x,x
Cc1cccc(C(=O)Nc2scc(-c3ccc(Br)cc3)c2C(=O)O)c1,n,n,n,n,x,x,x,x
Cc1ccc(NC(=O)c2c(C(F)(F)F)nn(C)c2SCc2cccc(C(F)(F)F)c2)cc1C,n,100,n,n,n,n,n,n
CCCCCn1c(CN2CCN(C(=O)OCC)CC2)nc2c1c(=O)n(C)c(=O)n2C,n,n,n,n,x,x,x,x
COc1ccc(Cl)cc1S(=O)(=O)N(C)CC(=O)N1CCCC1,n,n,n,n,x,x,x,x
O=c1c2c([nH]c3ccccc13)CCCCCC2,n,25,n,n,n,n,n,n
Clc1ccc(Cn2cnc3ccccc32)cc1,n,100,n,n,23%,n,n,n
c1ccc2c(c1)ncn2CCCOc1ccc2c(c1)CCC2,n,100,n,n,n,n,n,n
CCCCN1Cc2c(nc3cc(-c4ccco4)[nH]n3c2=O)C1=O,n,n,n,n,x,x,x,x
N#Cc1nc(COc2cccc(Cl)c2)oc1NCc1ccco1,n,n,n,n,n,n,n,n
CCCc1cc(C(=O)Nc2cccc(Cl)c2C)no1,n,25,n,n,n,n,n,n
CCC(C)n1c(C)nc2c(c1=O)c1nc3ccccc3nc1n2CCC1=CCCCC1 (stereo unspecified),n,25,n,n,21.5%,n,n,n
O=C(Nc1ncnc2sc3c(c12)CCCC3)c1ccncc1,n,n,n,n,x,x,x,x
CCC(CC)C(=O)Nc1c2c(nn1-c1ccc(F)cc1)CS(=O)(=O)C2,n,n,n,n,x,x,x,x
Cc1cccc(Cc2c(C)nc3c(C(=O)N4CCN(Cc5ccc6c(c5)OCO6)CC4)cnn3c2C)c1,n,25,n,n,n,n,n,n
COc1ccc(C(=O)Nc2ccc(S(=O)(=O)N3CCc4ccccc43)cc2)cc1,n,100,n,n,34%,n,n,n
COc1ccc(-c2csc3nc(-c4cccnc4)nc(Cl)c23)cc1OC,n,25,n,n,n,n,n,n
COc1cc(SC)ccc1C(=O)OCC(=O)NC1CCCCC1,n,n,n,n,x,x,x,x
O=C1N(Cc2ccccc2F)c2ccccc2C12OCCCO2,n,100,n,n,n,n,n,n
O=C(COC(=O)c1cccc(S(=O)(=O)N2CCN(c3ccccc3)CC2)c1)NCC1CCCO1 (stereo unspecified),n,n,n,n,x,x,x,x
Cc1c(C(N)=O)c(-c2ccccc2)nn1-c1ccccc1,n,n,n,n,x,x,x,x
CC1=C(C(=O)OCC(Br)(Br)Br)C(c2cccc([N+](=O)[O-])c2)NC(=O)N1CCCC(=O)O (stereo unspecified),n,25,n,n,n,n,n,n
CN1CCN(C(=O)c2ccc(COc3ccc(C(C)(C)C)cc3)o2)CC1,n,n,n,n,x,x,x,x
Cc1oc(-c2ccc(Cl)cc2)nc1CN1CCCC(C(=O)N2CCN(C(=O)c3ccco3)CC2)C1 (stereo unspecified),n,25,n,n,18%,n,n,n
O=C(CNc1cccc(S(=O)(=O)N2CCCC2)c1)Nc1ccc(F)c(F)c1,n,n,n,n,x,x,x,x
O=C(Nc1cc2c(=O)n(-c3ccc(Oc4ccccc4)cc3)ccc2oc1=O)c1ccccc1,n,n,n,n,x,x,x,x
O=C(O)CC/C(=N/NC(=O)CNC(=O)C(c1ccccc1)c1ccccc1)c1ccccc1,n,n,n,n,x,x,x,x
Cc1ccc(C)c(S(=O)(=O)C(C#N)c2nc3ccccc3nc2N2CCOCC2)c1 (stereo unspecified),n,25,n,n,22%,n,n,n
